Assay type in all cases: functional
For experiment [1], the target named is Solute carrier family 2, facilitated glucose transporter member 1 (Homo sapiens) (UniProt P11166). Nature of the experiment: ST_JUDE_LEISH: Cytotoxicity at 2uM final concentration against transgenic Leishmania Mexicana promastigotes LmGLUT1 that are glucose transport deficient and complemented with the human glucose transporter GLUT1. Activity is measured by DNA content using SYBR green in vitro.

Experiment [2] has as its target Hexose transporter 1 (Plasmodium falciparum) (UniProt O97467). The experiment can be described thus: ST_JUDE_LEISH: Cytotoxicity at 2uM final concentration against transgenic Leishmania Mexicana promastigotes LmPfHT that are glucose transport deficient and complemented with the Plasmodium falciparum hexose transporter. Activity is measured by DNA content using SYBR green in vitro.

The target of experiment [3] is Glucose transporter (Leishmania mexicana) (UniProt O61059). Nature of the experiment: ST_JUDE_LEISH: Cytotoxicity at 2uM final concentration against transgenic Leishmania Mexicana promastigotes LmGT2 that are glucose transport deficient and complemented with the L. Mexicana glucose transporter 2. Activity is measured by DNA content using SYBR green in vitro.

Several values for one entry are separate records, joined by “and”; a condition that tells them apart may be missing. Identical values can stand only once.

As usually defined, the inhibition is the drop in the measured response relative to a control, in per cent.

Sequence of Solute carrier family 2, facilitated glucose transporter member 1 (Homo sapiens) (P11166 whole entry): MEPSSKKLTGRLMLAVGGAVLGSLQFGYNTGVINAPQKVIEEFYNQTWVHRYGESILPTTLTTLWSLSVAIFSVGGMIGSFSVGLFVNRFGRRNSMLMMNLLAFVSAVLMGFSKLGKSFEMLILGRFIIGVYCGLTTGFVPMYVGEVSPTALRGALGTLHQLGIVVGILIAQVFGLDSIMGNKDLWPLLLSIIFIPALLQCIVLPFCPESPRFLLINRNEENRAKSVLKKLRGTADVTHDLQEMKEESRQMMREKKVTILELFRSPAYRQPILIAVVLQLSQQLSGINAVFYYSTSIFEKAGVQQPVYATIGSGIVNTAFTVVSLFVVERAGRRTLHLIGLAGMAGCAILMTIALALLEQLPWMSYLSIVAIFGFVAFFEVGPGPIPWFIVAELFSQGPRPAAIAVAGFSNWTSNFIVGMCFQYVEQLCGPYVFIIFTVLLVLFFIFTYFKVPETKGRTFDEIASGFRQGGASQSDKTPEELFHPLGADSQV

For `Oc1ccc(CN2CCN(CCOC(c3ccc(F)cc3)c3ccc(F)cc3)CC2)cc1Cl`, the inhibition in experiment [1] is 4.68%; in experiment [2] it was -0.31%; in experiment [3] it was -0.74%.

On to `Cc1cccc(C(=O)Nc2ccnc(N(C)C3CCN(Cc4cccc(O)c4)CC3)c2)c1`, for which the inhibition stood at 3.06% in experiment [1], 1.84% in experiment [2] and 3.85% in experiment [3].

In the case of `COc1ccc(C(=O)C2CC2CN2CC=C(c3c(C)[nH]c4ccccc34)CC2)cc1` (stereo not given), the figures for the inhibition in experiment [1], in experiment [2] and in experiment [3] were -1.12%, 2.52% and 3.3%, respectively.

Turning to `Cc1c2ccncc2c(C)c2c1[nH]c1ccccc12`, the values for the inhibition in experiment [1], in experiment [2] and in experiment [3] were 17.5%, 20.9% and 14.7%, respectively.

With `O=c1n[n+](C2CCCCC2)[n-]o1`, the inhibition in experiment [1] is -0.73%; in experiment [2], -0.13%; in experiment [3], -0.34%.

For the compound `CC(=O)N(Cc1cccc(-c2cccc(CNCCc3ccccc3)c2)c1)C1CCN(Cc2ccccc2)CC1`, the inhibition is -0.27% in experiment [1], 1.94% in experiment [2] and 4.41% in experiment [3].

As for `Cc1cc(O)cc2c(C3CCN(CC4CCC(NC(=O)/C=C/c5ccccc5Cl)CC4)CC3)c[nH]c12` (stereo not given), the inhibition was determined as 4.47% in experiment [1], 4.35% in experiment [2] and 3.52% in experiment [3].

Consider `COc1ccc(OC)c(C=CC(=O)NC2CCC(CN3CCC(c4c[nH]c5ccccc45)CC3)CC2)c1` (stereo not given), for which the inhibition in experiment [1] was -2.94%; in experiment [2], -0.24%; in experiment [3], -0.07%.

On to `O=C(/C=C/c1cccc2ccccc12)NC1CCC(CN2CCC(c3c[nH]c4ccccc34)CC2)CC1` (stereo not given), for which the inhibition in experiment [1] is 1.25% and 2.48%; in experiment [2] it was 0.21% and 2.66%; in experiment [3], -2.33% and 1.25%.

For the compound `CC(C)CN1CCC(N(C)c2cc(NC(=O)c3cccc(F)c3)ccn2)CC1`, the results for the inhibition in experiment [1], in experiment [2] and in experiment [3] were -1.6%, 0.49% and 0.5%, respectively.

With `COc1ccc2[nH]cc(C3CCN(Cc4ccc(NC(=O)c5ccc(-c6ccccc6)cc5)cc4)CC3)c2c1`, the values for the inhibition in experiment [1], in experiment [2] and in experiment [3] were 3.87%, 2.27% and 3.28%, respectively.

Consider `O=C(NC1CCC(CN2CCC(c3c[nH]c4ccccc34)CC2)CC1)c1cnn(-c2ccccc2)c1-c1ccccc1Cl` (stereo not given), for which the inhibition amounted to 4.74% in experiment [1], 10.3% in experiment [2] and 3.95% in experiment [3].

With `COC(=O)c1ccc(CC(C)NCC(O)c2cccc(OC(F)(F)F)c2)cc1` (stereo not given), the inhibition stood at 0.35% in experiment [1], 1.5% in experiment [2] and 1.7% in experiment [3].

For `CN(c1cc(NC(=O)c2cccs2)ccn1)C1CCN(Cc2cccc(F)c2)CC1`, the inhibition in experiment [1] was determined as 3.38%; in experiment [2], 3%; in experiment [3], 5.71%.

On to `Cc1[nH]c2ccccc2c1C1=CCN(CCCCCC23CCCc4cccc(c42)NC3=O)CC1` (stereo not given), for which the figures for the inhibition in experiment [1], in experiment [2] and in experiment [3] were 2.18%, 2.47% and 3.51%, respectively.

On to `O=C(NC1CCC(CN2CCC(c3c[nH]c4ccccc34)CC2)CC1)c1cc(-c2cccc(Cl)c2)n(-c2ccc(Cl)cc2Cl)n1` (stereo not given), for which the inhibition in experiment [1] is 1.34%; in experiment [2], -0.46%; in experiment [3], 0.47%.

Take `CCN1CCC(N2CCC(n3c(C)nc4cc(C(F)(F)F)ccc43)CC2)CC1`: the inhibition in experiment [1] was 3.01%; in experiment [2] it was 3.12%; in experiment [3], 4.4%.

On to `CN1C(=O)OC[C@@H]1Cc1ccc2[nH]cc(C3=CCN(Cc4ccccc4)CC3)c2c1`, for which the inhibition in experiment [1] is 2.44%; in experiment [2], 7.87%; in experiment [3], -0.74%.

As for `Cc1cc(CN2CCN(CCOC(c3ccccc3)c3ccccc3)CC2)ccc1O`, the figures for the inhibition in experiment [1], in experiment [2] and in experiment [3] were 16%, 13.2% and 13.6%, respectively.

`CC(Cc1ccc(OCCCCOc2ccccc2)cc1)NCCCN1CCOCC1` (stereo not given): the inhibition is -1.24% in experiment [1], 2.33% in experiment [2] and -0.25% in experiment [3].

Regarding `CN1C(=O)[C@H](NC(=O)[C@@H](Cc2ccccc2)NC(=S)Nc2ccccc2)N=C(c2ccccc2)c2ccccc21`, the figures for the inhibition in experiment [1], in experiment [2] and in experiment [3] were 1.25%, 0.57% and 1.74%, respectively.

On to `COc1cc2c(c(OC)c1OC)C[C@H]1c3c(cc4c(c3-2)OCO4)CCN1C`, for which the inhibition in experiment [1] is -0.22%; in experiment [2], 1.49%; in experiment [3], 1.06%.

`CC1=CC(=O)[C@@H](O)[C@]2(C)[C@H]3[C@@]4(O)OC[C@@]35[C@@H](C[C@@H]12)OC(=O)C[C@H]5[C@@H](C)[C@H]4O`: the inhibition in experiment [1] amounted to 7.27%; in experiment [2], 2.51%; in experiment [3], 0.79%.

With `CN(c1cc(NC(=O)c2ccc(F)cc2)ccn1)C1CCN(Cc2cccc(C#N)c2)CC1`, the inhibition in experiment [1] was 3.24%; in experiment [2], -2.19%; in experiment [3], 5.14%.

For `O=C(/C=C/c1ccc2ccccc2c1)NC1CCC(CN2CCC(c3c[nH]c4ccccc34)CC2)CC1` (stereo not given), the values for the inhibition in experiment [1], in experiment [2] and in experiment [3] were 1.06%, 1.84% and 3.4%, respectively.

Regarding `Oc1ccc2[nH]cc(C3=CCN(CCc4ccccc4)CC3)c2c1`, the inhibition in experiment [1] turned out to be 15.8%; in experiment [2], 18.1%; in experiment [3], 13.4%.

On to `Cc1ccc(CC(C)NCC(O)c2cccc(Br)c2)cc1` (stereo not given), for which the inhibition was 1.02% in experiment [1], -0.15% in experiment [2] and 1.21% in experiment [3].

Consider `CC1=C(C(=O)NC2CCC(CN3CCC(c4c[nH]c5ccccc45)CC3)CC2)Cc2ccccc21` (stereo not given), for which the inhibition in experiment [1] is -3.48% and -2.8%; in experiment [2], 2.28% and -2.66%; in experiment [3], -4.68% and 10.4%.

In the case of `CN(C)CCCn1cc(C(=O)OC2CC3CCC(C2)N3C)c2cc(-c3ccccc3)ccc21` (stereo not given), the inhibition was determined as 12.9% in experiment [1], 6.68% in experiment [2] and 9.57% in experiment [3].

`CC[C@H]1CN2CCc3cc(OC)c(OC)cc3[C@@H]2C[C@@H]1C[C@H]1NCCc2c1cc(OC)c(O)c2I`: the inhibition came to 93.9% in experiment [1], 96.6% in experiment [2] and 90% in experiment [3].

`COc1ccc2[nH]cc(C3=CCN(CC4CC4C(=O)c4ccccc4)CC3)c2n1` (stereo not given): the inhibition in experiment [1] was 12.6%; in experiment [2], 14.6%; in experiment [3], 11.3%.

Regarding `Oc1ccc2[nH]cc(C3=CCN(Cc4ccccc4)CC3)c2c1`, the inhibition was 11.2% in experiment [1], 10.5% in experiment [2] and 10.4% in experiment [3].

Consider `CC[C@H]1CN2CC[C@H]1C[C@@H]2[C@H](O)c1ccnc2ccc(O)cc12`, for which the inhibition is -0.84% in experiment [1], -0.85% in experiment [2] and 0.24% in experiment [3].

Take `CC(=O)Nc1ccc(CN2CCC(N(C)c3cc(NC(=O)c4cccc(F)c4)ccn3)CC2)cc1`: the inhibition in experiment [1] is -0.4%; in experiment [2] it was -0.05%; in experiment [3], 0.23%.

As to `CC[C@H]1CN2CC[C@@H]1C[C@H]2[C@H](O)c1cc(N2CCSCC2)nc2ccc(OC)cc12`, the inhibition in experiment [1] is 3.55%; in experiment [2], 3.67%; in experiment [3], -0.01%.

The record behind these values is ChEMBL document CHEMBL3433997, “St. Jude Leishmania screening dataset” (2016).
